Screening data as filed in PubChem BioAssay.
Pf growth 48h: Primary qHTS for delayed death inhibitors of the malarial parasite plastid, 48 hour incubation; P. falciparum luciferase growth in erythrocytes, 48 h; Potency, µM (series often up to 28.7 µM), hits mostly inhibitors; hit rate 5.9% among 310,000
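First compound was added to culture medium, then infected red cells at 0.1% parasitemia and 2% hematocrit (final). After incubation at 37 C under 5% CO2, luciferase detection reagent was dispensed and light output recorded.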
SARS PLpro yeast: qHTS of Yeast-based Assay for SARS-CoV PLP; hit rate 0.19% among 330,000; S. cerevisiae expressing SARS-CoV PLpro, growth rescue; Potency, µM (titrated, usually from 32.9 µM), most hits filed as activators; calls by dose curve; also: nearly all actives have a fitted effect of over 55% in size
Shiga toxin inh: A qHTS for Small Molecule Inhibitors of Shiga Toxin; inhibition, % at 38.7 µM; Vero cells, Shiga toxin protein synthesis inhibition reporter; AID 2315, 2010; hit rate 9.2% among 290,000; in the data active = inhibition mostly above about 28%, no sharp cut-off; inactive = mostly below about 43%
CHX counter: Cycloheximide Counterscreen for Small Molecule Inhibitors of Shiga Toxin; cell reporter, cycloheximide protein synthesis inhibition counterscreen; max response, %; hit rate 12% among 300,000; AID 2314, 2010; in the data active = max response mostly above about 13%, no sharp cut-off; inactive = mostly below about 14%; also: read at 38.3 µM for the half of the compounds with a filed dose
Pf growth 96h: Primary qHTS for delayed death inhibitors of the malarial parasite plastid, 96 hour incubation; P. falciparum luciferase reporter growth, 96 h; Potency, µM (top dose mostly 28.7 µM), usual class: inhibitors; hit rate 6.9% among 320,000
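P. falciparum expressing integrated firefly luciferase, in erythrocytes at 2% hematocrit, 0.05% parasitemia, incubated with compounds 96 h at 37 C, 5% CO2. Growth inhibition read as loss of luminescence; two-generation exposure targets delayed-death apicoplast inhibitors.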
AMA1 RON2 block: qHTS for Inhibitors of AMA1-RON; Towards Development of Antimalarial Drug Lead: Primary Screen; hit rate 0.2% among 360,000; Potency, µM (top dose mostly 58.2 µM), actives largely listed as inhibitors; AlphaScreen AMA1-biotinylated RON2 peptide binding; Plasmodium falciparum AMA1 (3D7) - RON2 peptide interaction; also: nearly all actives have a fitted effect of over 45% in size
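AMA1 (3D7) with his tag at 25 nM final met compounds first, then biotinylated RON2 peptide at 25 nM; detection used donor plus acceptor beads, 10 µg/mL apiece, read by AlphaScreen after 30 min at room temperature.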
Numbers stand for hits; 0 = inactive; ? = inconclusive; - = no result shown; [ ] = dose if it differs, or a comment. A selection: hits, their analogues and other compounds. The true share with any hit is near 19%. Unless noted, calls follow the shape of the dose curve; as a rule, active = well fitted curve in the direction sought with a large enough effect; inconclusive = small, poorly fitted or top-dose-only effect, or another doubt; inactive = no such curve, though single readings can be large; an effect the other way counts as inactive or inconclusive.

SMILES	Pf growth 48h	SARS PLpro yeast	Shiga toxin inh	CHX counter	Pf growth 96h	AMA1 RON2 block
Clc1cccc(Cl)c1Cn1nnc(N2CCCC2)n1	0	0	85.9	23.1	0	0
Cc1ccc2cc(F)c(F)c(F)c2n1	-	-	-	-	-	0
COc1ccccc1CN1CC(C(=O)NCc2nccn2C)CCC1=O (stereo not given)	0	0	0	0	0	0
CCOC(=O)c1ccc(NC2OC(=O)c3ccccc32)cc1 (stereo not given)	0	0	0	15	-	0
Cc1ccc(-c2csc(N/N=C/C=C/c3ccccc3)n2)cc1	?	?	0	16.3	0	0
O=C(CCSCc1ccccc1Cl)NC1CCCCC1	0	0	95	37	0	0
COCCN(CCOC)c1ncnc2c1cnn2-c1ccc(Cl)cc1	0	0	76	60	0	0
Cn1c(=O)c2c(nc(Oc3ccccn3)n2C)n(C)c1=O	0	0	0	0	?	-
Cc1ccc(-c2cc(C(=O)N/N=C/c3ccco3)[nH]n2)cc1	11.7µM	0	0	0	0	0
CCOc1ccc(CNC(=O)CCC(=O)N2Cc3ccccc3Oc3ncccc32)cc1	?	0	0	0	?	0
Cc1ccc(NC(=O)CN2CCN(Cc3ccccc3)CC2)c(Br)c1	0	0	0	0	?	20µM
C=CCNc1nc(N)c(C(=O)c2ccc3c(c2)OCO3)s1	0	0	87	26	0	0
CCOc1ccc(C(C)(C)C)cc1S(=O)(=O)n1nc(C)cc1C	4.65µM	0	0	0	8.28µM	0
O=C(COC(=O)Cc1ccc(-c2ccccc2)cc1)NCc1ccccc1	0	0	0	0	0	0
CC(=O)Oc1ccc(C(=O)Nc2cccc(NC(=O)c3ccco3)c2)cc1	0	0	0	0	?	0
CCC(=O)N1CCC1(C)C(=O)Nc1nccs1 (stereo not given)	-	-	-	-	-	0
COc1ccc(C(=O)N=c2nc3ccccn3s2)cc1	-	0	0	37.6	0	0
CC1OC(OC2C(O)CC(OC3C(O)CC(OC4CCC5(C)C(CCC6C5CCC5(C)C(C7=CC(=O)OC7)CCC65O)C4)OC3C)OC2C)CC(O)C1O (stereo not given)	15µM	-	0	0	4.8µM	-
O=C(CN1CCN(S(=O)(=O)c2ccc3c(c2)OCCCO3)CC1)N1CCc2ccccc21	-	-	-	-	-	0
CCOC(=O)N1CCC(NC(=O)c2cc3sccc3n2CC)CC1	0	0	0	0	5.22µM	0
CCc1ccccc1NC(=O)CCS(=O)(=O)c1ccc2c(c1)CCCN2C(C)=O	0	0	0	0	?	0
COC(=O)COc1ccc(NC(=O)c2ccco2)cc1	0	0	0	16	0	0
COc1ccc(OC)c(NC(=O)Cn2c(C)nc3ccccc3c2=O)c1	0	0	82	32	0	0
COc1ccc(C(=O)Cc2ccc(OC)c(OC)c2)cc1	-	0	53.1	55.6	0	0
COc1cc(Cl)ccc1NC(=O)COc1ccccc1C(=O)N1CCN(c2ccc(O)cc2)CC1	5.9µM	0	0	0	?	0
SMILES	Pf growth 48h	SARS PLpro yeast	Shiga toxin inh	CHX counter	Pf growth 96h	AMA1 RON2 block
Cc1ccc(S(=O)(=O)NC(=S)NC2CCCCC2)cc1	0	0	0	0	0	0
O=C(CC1CC2CCC1C2)N1CCN(S(=O)(=O)c2ccc(F)cc2)CC1 (stereo not given)	-	-	-	-	-	0
COc1ccc(N2C3=C(C(=O)CC(C)(C)C3)C(c3ccccc3OC)C3=C2CC(C)(C)CC3=O)cc1	?	0	0	0	?	0
CCCSc1nnc2c(n1)OC(c1sccc1C)Nc1ccccc1-2 (stereo not given)	-	-	66	41	-	-
COc1cccc(-c2nnc(N(C)C(=O)C3CCOC3)s2)c1 (stereo not given)	0	0	57.7	28.8	?	0
Cn1c(=O)c2[nH]c(-c3ccccc3Cl)c(O)c2n(C)c1=O	4.7µM	0	0	0	13µM	0
Cc1nc2sccc2c(=O)n1N	0	0	0	0	0	0
CCOC(=O)c1csc(NC(=O)c2ccc(OCC)cc2)n1	0	0	95	38	0	0
